The record followed here is publication PMC7819943, “Rice protein-binding microarrays: a tool to detect cis-acting elements near promoter regions in rice”.

Over roughly 39,000 sequences, “fluorescence intensity (a.u.)” has its median near 4,300; the highest 2% begin near 39,000. The list comes from a sample in which the highest values are over-represented; it also holds similar and randomly drawn sequences.

The assay addresses T1, OsSMF1 (Oryza sativa, UniProt Q6ZLB0 1-436).
T1 sequence: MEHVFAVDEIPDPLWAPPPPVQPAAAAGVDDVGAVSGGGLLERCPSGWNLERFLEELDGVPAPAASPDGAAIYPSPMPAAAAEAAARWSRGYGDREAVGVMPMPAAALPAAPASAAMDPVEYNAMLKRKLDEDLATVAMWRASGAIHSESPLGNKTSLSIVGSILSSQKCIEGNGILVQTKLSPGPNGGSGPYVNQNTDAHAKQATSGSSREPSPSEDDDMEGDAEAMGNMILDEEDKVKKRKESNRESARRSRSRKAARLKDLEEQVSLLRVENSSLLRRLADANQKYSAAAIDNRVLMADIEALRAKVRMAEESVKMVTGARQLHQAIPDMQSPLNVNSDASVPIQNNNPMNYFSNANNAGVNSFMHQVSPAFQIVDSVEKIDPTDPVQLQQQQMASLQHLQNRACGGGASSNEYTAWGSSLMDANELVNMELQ
In words: protein-binding microarray (RPBM); PBS, 2% BSA, 51.3 ng/ul salmon testes DNA, 50 uM zinc acetate, 200 nM TF, 25 C, 1 h; high values mean tight binding. Particulars: protein: recombinant; tags: N-terminal polyhistidine and DsRed monomer fusion (pET32a); chain copies: 2; label: CyDye5-dUTP incorporated in the synthesized complementary strand; 3' TTTTT single-stranded linker to array surface; dsDNA, one strand shown. In short, it runs like this:
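Per-feature fluorescence intensity (arbitrary units), read on an Axon 4000B scanner, is the binding signal. Transcription factors carrying an N-terminal polyhistidine tag and DsRed fusion were expressed in E. coli BL21-CodonPlus and purified on Ni–NTA. A custom Agilent array, made double-stranded by primer extension with Cy5-dUTP and blocked with 2% BSA, was incubated with 200 nM protein in PBS, 2% BSA, salmon testes DNA and 50 µM zinc acetate at 25 °C for 1 h and then washed.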
With “TATTTGTATTATGTTGCAAATGTTGCAATATATATATTTACGGAGTCACCTAGTGCAG”, the binding signal was 15300 fluorescence intensity (a.u.).
The result for “ACACTACCAATAGCTGGTACTTATTCAGCACAATAAGCTACGGAGTCACCTAGTGCAG” reads 46400 fluorescence intensity (a.u.); that for “GAAGCTGTCATCGCTGATGCGGCGAAGAGATCATCATCACCGGAGTCACCTAGTGCAG”, 4450 fluorescence intensity (a.u.); that for “CACAGGCAGGCCTGCAACATGCGTCACGCAGACTTTGATGCGGAGTCACCTAGTGCAG”, 4140 fluorescence intensity (a.u.).
“GTTCCATTCCAATCCCATGAAAGCAACAGCGCTGCCTATCCGGAGTCACCTAGTGCAG”: the binding signal was 35800 fluorescence intensity (a.u.).
For the sequence “TGAGAGAGAATTGCATTTTATGACATGCCCATATGATGATCGGAGTCACCTAGTGCAG”, the binding signal was 17600 fluorescence intensity (a.u.).
Consider “TATATACTCTCTTCGTTTCAAAATGTTTGACGCCGTTAACCGGAGTCACCTAGTGCAG”, for which the binding signal was 3670 fluorescence intensity (a.u.).
Turning to “AATCAATACAAAGTCTGAAAGCCATTATGGTGGCAGTAATCGGAGTCACCTAGTGCAG”, the binding signal is 61300 fluorescence intensity (a.u.).
Turning to “TACTTAAGTGCCAAGTGTCAAAGTGTGTGTGGTTTTCTGCCGGAGTCACCTAGTGCAG”, the binding signal is 4130 fluorescence intensity (a.u.).
Under “CTGCACATAATAACGTGGATGAATCTTAAACGTCCATTTACGGAGTCACCTAGTGCAG” stands 47100 fluorescence intensity (a.u.); under “TTATTTATAACTGATCTAATAGCCAATTCACACAATAATTCGGAGTCACCTAGTGCAG”, 13700 fluorescence intensity (a.u.).
“TCACCCCTGAGAAAGACACGTCTTTCTGGTTTAATCCATTCGGAGTCACCTAGTGCAG”: the binding signal is 3620 fluorescence intensity (a.u.).
Under “GATCAGATCGCACGCTGAGACGTATAGACGACGTGGGTCCCGGAGTCACCTAGTGCAG” stands 4650 fluorescence intensity (a.u.); under “TTATTGGTGGATGCCTCTGAGTCGGATGTGGGTCGTACAACGGAGTCACCTAGTGCAG”, 3660 fluorescence intensity (a.u.); under “GCCGCCGCCGCCGGAGAAGATGATGGTGCCGCTGGATCCGCGGAGTCACCTAGTGCAG”, 43500 fluorescence intensity (a.u.).
Under “ATTTATATTTTAAAATATACTTTTATATGACACTAATTTTCGGAGTCACCTAGTGCAG” stands 3170 fluorescence intensity (a.u.); under “TACTTAGCTAGCTAATCGCGTTGCTCTTTCTCGTACTATACGGAGTCACCTAGTGCAG”, 20400 fluorescence intensity (a.u.); under “ATTTACTGCCTATTCGTGAGTTGGTCCTCCTGACTCTGACCGGAGTCACCTAGTGCAG”, 3750 fluorescence intensity (a.u.).
Regarding “AGCTGGCGGCTGGCGGGTGGTGGTGGTGGCTGGCGGCGGGCGGAGTCACCTAGTGCAG”, the binding signal was 4500 fluorescence intensity (a.u.).
Regarding “GGGAGGACGAAGGAACGCCAATACCGACATTGCTCAAGCTCGGAGTCACCTAGTGCAG”, the binding signal is 65300 fluorescence intensity (a.u.).
Turning to “GTCGTGTCGGCTGCCGATTACACTATCGGCAGTGCAGCCGCGGAGTCACCTAGTGCAG”, the binding signal was 4270 fluorescence intensity (a.u.).
Take “CCAGCAGCCCCTCTCTCATCCATGGTAGTGCTCTGTCATGCGGAGTCACCTAGTGCAG”: the binding signal was 3400 fluorescence intensity (a.u.).
Turning to “TTTCACCCGGGACTAAAGATCGCTATCTTTAGTCCCGGATCGGAGTCACCTAGTGCAG”, the binding signal was 52600 fluorescence intensity (a.u.).
Under “AAATGTTATGAGTACGATGACACATTAAAACACAGTCATTCGGAGTCACCTAGTGCAG” stands 4650 fluorescence intensity (a.u.); under “CGGCGCAGATCCGGCGAGCGGCGGCGGCGGAAGCTGATGGCGGAGTCACCTAGTGCAG”, 39900 fluorescence intensity (a.u.); under “CAAGTCCAAGAGCACCATAAGCTAGTGACACATAGAGCCCCGGAGTCACCTAGTGCAG”, 4140 fluorescence intensity (a.u.).
On to “GTAATTAAATTAAATTAAATTGATTAATACCAACCCTGGTCGGAGTCACCTAGTGCAG”, for which the binding signal was 24500 fluorescence intensity (a.u.).
For “CACCCTTAAATCATATATGTGGTTTTAATATTTGGGGATGCGGAGTCACCTAGTGCAG”, the binding signal is 33200 fluorescence intensity (a.u.).
The result for “ATGCTAACCAACTAAAATACTTTTCCATGTACCTTACAAGCGGAGTCACCTAGTGCAG” reads 60000 fluorescence intensity (a.u.); that for “GAATACCAAGAACGACGTCATACAAGACTGACGTGCGGTCCGGAGTCACCTAGTGCAG”, 5690 fluorescence intensity (a.u.).
Consider “TTACGAGACGAATCTTTTAAGACTAATTGCTCCATGATTTCGGAGTCACCTAGTGCAG”, for which the binding signal was 3280 fluorescence intensity (a.u.).
For the sequence “TGCTTTCCTCCCTTTATTACTACATCATGCGCCTTCGTGACGGAGTCACCTAGTGCAG”, the binding signal was 3370 fluorescence intensity (a.u.).
“AGTATCTCTTTCACAAAAGCCTACGTCATCTTTAAATTAGCGGAGTCACCTAGTGCAG”: the binding signal was 5060 fluorescence intensity (a.u.).
As for “AAACCATTCGCCCGATTTGATCCACATCACCACTTTGGTTCGGAGTCACCTAGTGCAG”, the binding signal is 10400 fluorescence intensity (a.u.).
Take “ATAAGTACGAATACTAAGTACGTGTGTGTTTGGAGGGTGTCGGAGTCACCTAGTGCAG”: the binding signal is 4340 fluorescence intensity (a.u.).
“ATATAGCATGTCAAGATATTTGGGTGATATGTACTATGTACGGAGTCACCTAGTGCAG”: the binding signal is 4580 fluorescence intensity (a.u.).
With “GAATGAAAACTCAGGGGTAAGTAGGAGATGACGCAAAGTTCGGAGTCACCTAGTGCAG”, the binding signal was 3580 fluorescence intensity (a.u.).
In the case of “CTTCACTAAGGTCATCGTCGTGCCTTCCTCGTCCTCCTCCCGGAGTCACCTAGTGCAG”, the binding signal was 43800 fluorescence intensity (a.u.).
Consider “ATTTGGGCGGCAAGCTGACGTGGCACACGGCGTCATGACTCGGAGTCACCTAGTGCAG”, for which the binding signal was 18100 fluorescence intensity (a.u.).
As to “GCCGTGCCGTGCCGTGCCGGCCCGCGGGCTCGGCCAGCGGCGGAGTCACCTAGTGCAG”, the binding signal was 30700 fluorescence intensity (a.u.).
Regarding “CATCATGTCCTATCTGAACTGTTACAACCACGACGTAGTACGGAGTCACCTAGTGCAG”, the binding signal is 3320 fluorescence intensity (a.u.).
For the sequence “ATGAACTAAACGCACCCTTGTAAGTCTGACACACTGTGGACGGAGTCACCTAGTGCAG”, the binding signal is 3720 fluorescence intensity (a.u.).
